Bioassay records (PubChem)
HP1b chromo inh = HTS for Inhibitors of HP1-beta Chromodomain Interactions with Methylated Histone Tails; AID 540317, 2011; AlphaScreen HP1-beta / biotin-H3K9me3 peptide binding; Chromobox protein homolog 1 (Homo sapiens), P83916; Potency, µM (highest dose often 114 µM), for the others: at the top dose activity change, negative = inhibition, actives largely listed as inhibitors; 0.56% of 390,000 active; further: nearly all actives have a fitted effect of over 70% in size
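HP1-beta protein (50 nM final) preincubated 30 min at room temperature with biotinylated H3(1-18)K9me3 peptide (50 nM) in PBS pH 7.4, 0.01% Tween-20, then compound added for 30 min. AlphaScreen streptavidin donor/nickel chelate acceptor beads (10 ug/mL final), 30 min dark, luminescence read.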
G9a block = qHTS Assay for Inhibitors of Histone Lysine Methyltransferase G9a | G9a H3K9 monomethylation, AlphaScreen, 2 h | Potency, µM (series often up to 102 µM), without a hit: at the highest dose activity, negative = inhibition, most hits filed as inhibitors | 8.8% of 350,000 active | AID 504332, 2011; further: on the % scale 0 is the no-effect control and ±100 the full control effect; nearly all actives have a fitted effect of over 75% in size
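Using a bead-based AlphaScreen, monomethylated H3K9 product from 2 h room-temperature reactions (G9a 20 nM, peptide 500 nM, SAM 20 uM) was detected with 0.5 ug/mL rabbit anti-H3K9me1 antibody.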
JMJD2A Tudor inh = qHTS Assay for Inhibitors of JMJD2A-Tudor Domain; Lysine-specific demethylase 4A (Homo sapiens), O75164; AlphaScreen JMJD2A-Tudor / H3K4me3 peptide binding; Potency, µM (series often up to 114 µM), for the others: at the highest dose activity change, negative = inhibition, most hits filed as inhibitors; 4.4% of 390,000 active; AID 504339, 2011; further: on the % scale 0 is the no-effect control and ±100 the full control effect; nearly all actives have a fitted effect of over 50% in size
GLS inhibitor = qHTS for Inhibitors of Glutaminase (GLS) | GLS enzymatic activity, qHTS titration | Potency, µM (series often up to 45.5 µM), for inactives: top-dose activity change, negative = inhibition, hits mostly inhibitors | 0.21% of 410,000 active | AID 624170, 2012; further: on the % scale 0 is the no-effect control and ±100 the full control effect
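Read-out is an Amplex red fluorescence increase coupled through glutamate oxidase and HRP, measured before and after 30 min room-temperature incubation. hKGA is in 45 mM KH2PO4 (pH 8.2) with 0.02% Tween-20; glutamine added as 1mM solution.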
BAZ2B block = qHTS Assay for Inhibitors of BAZ2B; Bromodomain adjacent to zinc finger domain protein 2B (Homo sapiens), Q9UIF8; AlphaScreen BAZ2B-H3K14Ac peptide displacement; Potency, µM (series often up to 114 µM), without a hit: top-dose activity change, negative = inhibition, hits mostly inhibitors; 4.4% of 360,000 active; AID 504333, 2011; further: on the % scale 0 is the no-effect control and ±100 the full control effect; nearly all actives have a fitted effect of over 60% in size
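In this displacement format the biotinylated H3(5-23) peptide acetylated at Lys14 serves as ligand at 50 nM, with BAZ2B at 50 nM in PBS pH 7.4 containing 0.01% Tween-20. Donor and acceptor beads are 10 ug/mL final.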
Starred values were filed as active, the others as inactive; ! = not active in a repeat; [ ] = another dose, or the depositor's remark. In the library only some 10% were active in any assay of this set; here they are far more common. The call rests on the fitted dose curve; in most records, active means well fitted curve in the direction sought with a large enough effect; inconclusive means small, poorly fitted or top-dose-only effect, or another doubt; inactive means no such curve, though single readings can be large; an effect the other way counts as inactive or inconclusive. Potency means the concentration at half of the fitted maximal effect.

`CCOC(=O)C1=C(C)N=c2s/c(=C/c3ccc(OCC(=O)O)cc3)c(=O)n2C1c1ccc(OC)cc1OC` (stereo not drawn) gave HP1b chromo inh -9%, G9a block 50µM*, JMJD2A Tudor inh 50µM*, GLS inhibitor 8% and BAZ2B block 35µM*.
Screening Cc1ccc(-n2nc(C)c3c2C(Br)C(C)(C)CC3=O)nc1 (stereo not drawn) returned HP1b chromo inh 30%, JMJD2A Tudor inh -10% and GLS inhibitor -10%.
`CC(=O)OCC(NC(=O)C(CCCCNC(=O)OCc1ccccc1)NC(=O)OC(C)(C)C)C1OC(n2cc(C)c(=O)[nH]c2=O)C(OC(C)=O)C1OC(C)=O` (stereo not drawn) gave HP1b chromo inh 29% and JMJD2A Tudor inh -2%.
`COc1cc(C(=O)N2CCN(CCCc3ccccc3)CC2)cc(OC)c1OC` gave HP1b chromo inh -12%, JMJD2A Tudor inh 20µM* and GLS inhibitor 0%.
For Cc1cccc(N2CCN(C(=O)c3cc4c(=O)[nH]c5ccc(C)cc5c4s3)CC2C)c1 (stereo not drawn) the results were HP1b chromo inh 0%, G9a block inconclusive, JMJD2A Tudor inh -33%, GLS inhibitor -8% and BAZ2B block inconclusive.
Screening O=C(COC(=O)C1CCN(S(=O)(=O)c2cc([N+](=O)[O-])ccc2Cl)CC1)Nc1ncc(Cl)cc1Cl returned HP1b chromo inh inconclusive, G9a block -18%[0.501 µM], JMJD2A Tudor inh 25µM*, GLS inhibitor -28% and BAZ2B block 32µM*.
Screening Cc1sc(/N=C/c2ccccc2O)c(C#N)c1C returned G9a block 11%[59 µM] and BAZ2B block 5%.
`NC(=O)c1ccsc1NC(=O)COC(=O)c1cnccn1` gave HP1b chromo inh 15%, G9a block 0%[12.7 µM], JMJD2A Tudor inh -26%, GLS inhibitor -1% and BAZ2B block -8%.
Screening Cc1ccc(C(=O)NCCc2n[nH]c(=S)n2C)cc1 returned HP1b chromo inh 32%, G9a block inconclusive, JMJD2A Tudor inh inconclusive, GLS inhibitor 7% and BAZ2B block -1%.
`FC(F)(F)c1cccc(-c2nnc3ccc(C(F)(F)F)cn23)c1` gave HP1b chromo inh 8%, G9a block 35µM*, JMJD2A Tudor inh -13%, GLS inhibitor -7% and BAZ2B block -34%.
Screening CC(C)n1c(=O)[nH]c2ccccc21 returned HP1b chromo inh 19%, G9a block 8%, JMJD2A Tudor inh -13%, GLS inhibitor 2% and BAZ2B block -6%.
For O=C1Cc2cc(NS(=O)(=O)c3ccc([N+](=O)[O-])cc3)cc3c2N1CCC3 the results were HP1b chromo inh -1%, G9a block 45µM*, JMJD2A Tudor inh -25%, GLS inhibitor 16% and BAZ2B block -15%.
Screening Cc1cccc(C)c1NC(=O)CSc1ncnc2[nH]ncc12 returned HP1b chromo inh 26%, JMJD2A Tudor inh 1% and GLS inhibitor 2%.
For Cc1ccc(CNC(=O)CNS(=O)(=O)c2cccs2)cc1 the results were HP1b chromo inh 27%[57 µM], G9a block 11%[59 µM], JMJD2A Tudor inh -2%, GLS inhibitor -9% and BAZ2B block -1%.
Screening COc1ccc(NC(=O)CN2C(=O)COc3ccc(S(=O)(=O)Nc4ccccc4)cc32)cc1 returned HP1b chromo inh 24%, G9a block -9%[59 µM], JMJD2A Tudor inh -17%, GLS inhibitor 1% and BAZ2B block -22%.
CC1(C(=O)NS(=O)(=O)c2cccc(F)c2)CCN1C(=O)CC1CCCC1 (stereo not drawn) was read as GLS inhibitor 4%.
Cn1cnc(S(=O)(=O)N2CCCCC2c2cc(C(=O)Nc3cccc4c3CCCC4)no2)c1 (stereo not drawn) was read as GLS inhibitor -1%.
CCOC(=O)c1c(NC(=O)c2ccccc2C(=O)O)sc2c1CCCC2 was read as HP1b chromo inh 18%, G9a block 4%, JMJD2A Tudor inh -17%, GLS inhibitor -8% and BAZ2B block -2%.
Screening CC(C)Cn1c(SC(C)C(=O)Nc2ccc(N3CCOCC3)cc2)nc2ccccc21 (stereo not drawn) returned HP1b chromo inh inconclusive, G9a block inconclusive, JMJD2A Tudor inh inconclusive, GLS inhibitor 11% and BAZ2B block 35µM*.
`Cc1ccc(NC(=O)COC(=O)[C@H](C)NC(N)=O)c(C)c1` gave HP1b chromo inh 29%, G9a block 4%, JMJD2A Tudor inh -10% and GLS inhibitor -8%.
For Cc1cc(C)cc(NC(=O)CC2NCCNC2=O)c1 (stereo not drawn) the results were HP1b chromo inh 12%, G9a block 4%[59 µM], JMJD2A Tudor inh -11%, GLS inhibitor -2% and BAZ2B block 10%.
For N#C/C(=N\Nc1ccccc1)C(N)=S the results were HP1b chromo inh -21%, G9a block 1.6µM*, JMJD2A Tudor inh 22µM*, GLS inhibitor 11µM* and BAZ2B block inconclusive.
Screening COc1cc(OC)c(OC)cc1/C=C1\CCC/C(=C\c2cc(OC)c(OC)cc2OC)C1=O returned HP1b chromo inh 32µM*, G9a block 40µM*, JMJD2A Tudor inh 28µM*, GLS inhibitor 0% and BAZ2B block 28µM*.
Screening Cc1ccc(C(=O)/C=C/c2ccc(-c3ccccc3[N+](=O)[O-])o2)cc1 returned HP1b chromo inh inconclusive, G9a block 25µM*, JMJD2A Tudor inh inconclusive, GLS inhibitor 0% and BAZ2B block 25µM*.
For Cc1cc(C)nc(SCC(=O)c2ccc([N+](=O)[O-])cc2)n1 the results were HP1b chromo inh -33%, G9a block inconclusive, JMJD2A Tudor inh 79µM*, GLS inhibitor -6% and BAZ2B block -36%.
For Cc1ccc(CN2C(=O)N/C(=C\c3ccc(-c4ccc(C(=O)O)cc4C)o3)C2=O)cc1 the results were HP1b chromo inh -21%, G9a block 40µM*, JMJD2A Tudor inh inconclusive, GLS inhibitor inconclusive and BAZ2B block 40µM*.
For Cc1ccc(SCc2cn3c(C)csc3n2)cc1 the results were HP1b chromo inh 16%, G9a block inconclusive, JMJD2A Tudor inh -25%, GLS inhibitor 4% and BAZ2B block 56µM*.
`Cc1cccc(-c2cc3nc(C)cc(NCCCn4ccnc4)n3n2)c1` gave HP1b chromo inh -13%, G9a block inconclusive, JMJD2A Tudor inh -23%[11.4 µM], GLS inhibitor 4% and BAZ2B block 18µM*.
Cc1cccc(OCC(=O)Nc2ccc3c(c2)nc(CN2CCCCC2)n3C)c1 was read as HP1b chromo inh 31%, G9a block 32µM*, JMJD2A Tudor inh 89µM*!, GLS inhibitor 18% and BAZ2B block inconclusive.
